Screening results (PubChem BioAssay)
An excerpt weighted towards active compounds, which were near 1.8% of everything screened.
LYPLA2 inh – LYPLA2 inhibitors, primary screen, counter-screen for PME1 inhibitor project, biochemical, fluorescence polarization, FP-Rh probe ABPP; inhibition, % at 5.9 µM; recombinant LYPLA2; 0.38% of 320,000 active; AID 2177, 2009;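 active = inhibition above the screen-wide mean plus 3 SD, limit set per campaign, cut at about 26% in these data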;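 also: 0% = LYPLA2 with DMSO and 100% = wells lacking LYPLA2 enzyme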
LYPLA1 inh – LYPLA1 inhibitors, primary screen, counter-screen for PME1 inhibitor project, biochemical, fluorescence polarization, FP-Rh probe ABPP; recombinant LYPLA1; inhibition, % at 5.9 µM; Acyl-protein thioesterase 1 (Homo sapiens), O75608; 0.16% of 320,000 active;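 active = inhibition above the mean of all tested compounds plus 3 SD, set per campaign, cut at about 14% in these data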;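 also: inhibitors block serine hydrolase probe labeling of LYPLA1 so polarization falls; 0% = enzyme with DMSO and 100% = wells lacking LYPLA1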
Target sequence (O75608 whole entry, looked up): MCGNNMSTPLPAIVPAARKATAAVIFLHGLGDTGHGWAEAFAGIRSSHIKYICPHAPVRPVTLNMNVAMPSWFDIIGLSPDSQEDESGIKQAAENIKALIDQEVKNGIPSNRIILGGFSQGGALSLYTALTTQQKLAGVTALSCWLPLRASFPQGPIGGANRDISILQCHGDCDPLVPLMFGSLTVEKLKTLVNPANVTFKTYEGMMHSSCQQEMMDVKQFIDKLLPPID
GSTO1 counter – inhibitors of recombinant GSTO1, primary screen, counter-screen for RBBP9 inhibitor project, biochemical, fluorescence polarization | activity-based probe fluorescence polarization | Glutathione S-transferase omega-1 (Homo sapiens), P78417 | 1.1% of 300,000 active | inhibition, % at 5.96 µM | AID 1974, 2009;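 active = inhibition above the campaign mean inhibition plus 3 SD, cut at about 35% in these data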;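 also: 0% = GSTO1-1 with DMSO and 100% = wells lacking GSTO1-1 enzyme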
Target sequence (P78417 whole entry, looked up): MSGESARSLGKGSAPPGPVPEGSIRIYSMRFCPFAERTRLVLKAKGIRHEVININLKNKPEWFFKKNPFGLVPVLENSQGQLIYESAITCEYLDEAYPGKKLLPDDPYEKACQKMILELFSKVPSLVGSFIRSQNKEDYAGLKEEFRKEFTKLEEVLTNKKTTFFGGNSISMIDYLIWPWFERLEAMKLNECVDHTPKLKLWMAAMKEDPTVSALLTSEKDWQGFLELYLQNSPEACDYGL
PAD4 FP inh – human PAD4 inhibitors, primary screen, biochemical, fluorescence polarization, 1536-well format. inhibition, % at 6.36 µM. 0.41% of 330,000 active. Protein-arginine deiminase type-4 (Homo sapiens), Q9UM07. recombinant PAD4, RCA probe fluorescence polarization;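 active = percent inhibition above a cutoff equal to the mean of all tested compounds plus 3 SD, cut at about 15% in these data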;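 also: 0% = PAD4 with RCA probe and DMSO and 100% = probe without PAD4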
Fam108B counter – mouse Fam108B serine hydrolase inhibitors, primary screen, counter-screen for RBBP9 inhibitor project, biochemical, fluorescence polarization. recombinant Fam108B, FP-Rh probe fluorescence polarization. inhibition, % at 9.51 µM. 0.33% of 300,000 active;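 active = inhibition above the screen mean inhibition plus 3 SD, computed separately per campaign, cut at about 18% in these data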;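 also: inhibitors lower polarization as less probe binds the enzyme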
PME-1 inh – PME-1 inhibitors via competitive probe labeling, primary screen, biochemical, fluorescence polarization, FP-Rh probe, HTS | inhibition, % at 5.9 µM | recombinant PME-1 | AID 2130, 2009 | Protein phosphatase methylesterase 1 (Homo sapiens), Q9Y570 | 0.53% of 320,000 active;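 active = inhibition above the campaign mean of all compounds plus 3 SD, cut at about 26% in these data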;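 also: competitive labeling of PME-1 active site by serine hydrolase directed probe; 0% = PME-1 with DMSO and 100% = wells lacking PME-1 enzyme; inhibitors block probe labeling so polarization falls and inhibition rises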
LYPLA1 conf – LYPLA1 inhibitors, retest, confirmation, counter-screen for PME1 inhibitor project, biochemical, fluorescence polarization, FP-Rh probe ABPP. shares compounds with LYPLA1 inh. recombinant LYPLA1. AID 2233, 2010. 69% of 480 active. inhibition, % at 5.9 µM;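 active = mean inhibition across replicates above the hit cutoff set in the primary screen, cut at about 15% in these data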;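 also: loss of FP-Rh probe labeling of LYPLA1 seen as lower polarization; 0% = LYPLA1 with DMSO and 100% = wells lacking LYPLA1 enzyme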
LYPLA2 confirm – LYPLA2 inhibitors, retest, confirmation, counter-screen for PME1 inhibitor project, biochemical, fluorescence polarization, FP-Rh probe ABPP; AID 2232, 2010; shares compounds with LYPLA2 inh; recombinant LYPLA2; 72% of 1,100 active; inhibition, % at 5.9 µM;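 active = mean inhibition across replicates above the hit cutoff set in the primary screen, cut at about 26% in these data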;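 also: blocked labeling of the enzyme by serine hydrolase FP-Rh probe lowers polarization; 0% = enzyme with DMSO and 100% = wells lacking LYPLA2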
LYPLA2 gel ABPP – LYPLA2 inhibitors in proteome, late-stage follow-up, gel-based competitive ABPP, fluorescence, assay provider | rhLYPLA2 in mouse brain proteome, gel ABPP FP-Rh | inhibition, % at 20 µM | shares compounds with LYPLA2 inh | 30% of 150 active;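 active = inhibition of LYPLA2 enzyme probe labeling above about 50%, limit read from the data; inactive = inhibition below that limit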;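 also: loss of FP-Rh probe labeling of the LYPLA2 gel band measured as band density; 0% = DMSO only control band and 100% = blank gel background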
* = called active by the depositor; . = no result given.

SMILES | LYPLA2 inh | LYPLA1 inh | GSTO1 counter | PAD4 FP inh | Fam108B counter | PME-1 inh | LYPLA1 conf | LYPLA2 confirm | others
CSc1ccc(C=NNc2ccc(S(=O)(=O)Nc3ccccc3C(=O)O)cc2[N+](=O)[O-])cc1 | . | . | . | -6 | . | . | . | .
CCOCCn1cnc2sc(C(=O)NCCCN3CCOCC3)c(C)c2c1=O | -9 | -3 | 6 | -3 | 2 | 1 | . | .
COc1ccccc1-n1cc(C(=O)NCC(=O)N2CCN(Cc3ccccc3)CC2)c2ccccc2c1=O | 84* | 16* | 5 | -2 | -5 | 2 | 22* | 81*
COc1ccccc1C(=O)NCCC(=O)N1CCN(c2cccc(C(F)(F)F)c2)CC1 | 11 | 3 | 7 | 4 | 1 | -2 | . | .
O=c1c(/C=N\NS(=O)(=O)c2ccccc2)coc2ccc(Cl)cc12 | 6 | -1 | -5 | 0 | -1 | 13 | . | .
CC1CCN(C(=O)COC(=O)Cn2cnc3ccccc32)CC1 | . | . | . | -4 | . | . | . | .
O=C(NCCC1=CCCCC1)C1CCN(S(=O)(=O)c2cccc(C(F)(F)F)c2)CC1 | 3 | -1 | . | -1 | . | 1 | . | .
COc1ccc(C(=O)NC(=S)Nc2ccc(N3CCN(C(C)=O)CC3)cc2)cc1[N+](=O)[O-] | 70* | 55* | -2 | -2 | 0 | 1 | 63* | 75*
CCOc1cc(CN2CCCC(C(=O)c3cccc(C(F)(F)F)c3)C2)ccc1O (stereo unspecified) | -1 | 35* | 5 | -1 | -2 | 0 | 42* | .
O=C(C1CCN(c2nnc(-n3cccc3)s2)CC1)N1CCN(Cc2ccc3c(c2)OCO3)CC1 | 34* | 4 | 3 | -4 | 1 | -2 | . | 46*
C[C@H](CO)N1C[C@H](C)[C@@H](CN(C)C(=O)Nc2ccc3c(c2)OCO3)Oc2ccc(NS(=O)(=O)c3ccccc3)cc2C1=O | . | . | . | 1 | . | . | . | .
COc1ccc(-c2nc(-c3ccccc3)c(-c3cc([N+](=O)[O-])ccc3C)[nH]2)cc1OC | -2 | -1 | 2 | 1 | 15 | 2 | . | .
CC1Cc2cc(S(=O)(=O)N3CCCCC3)ccc2N1C(=O)C1CCC1 (stereo unspecified) | -1 | 19* | -8 | 6 | -1 | 5 | 24* | .
O=C(O)c1cccc(-c2noc(-c3cccc(Cl)c3)n2)c1 | 2 | -3 | . | 0 | . | -6 | . | .
COc1ccc(CN2CCN(C(=O)Cn3nc(C(=O)O)c4ccccc4c3=O)CC2)cc1F | 57* | 17* | 1 | -1 | 0 | -1 | 15* | 63* | LYPLA2 gel ABPP=47
O=[N+]([O-])c1ccc(N2CCC(=NOCc3ccc(Cl)cc3)CC2)cc1 | 78* | 58* | -5 | -4 | -5 | -2 | 70* | 75*
Cn1c(=O)cc(Nc2ccccc2)[nH]c1=O | 2 | 0 | 12 | 1 | 0 | -1 | . | .
Cc1ccc(C(=O)ON=C2CCN(c3ccc([N+](=O)[O-])cc3)CC2)cc1 | 55* | 23* | 0 | 0 | -4 | 0 | 28* | 47*
